# Data: the OligoGym collection
# Molecular target: PPIA
# Assay: pooled miR-30 sensor sort-seq; sequence = guide strand
# Settings: shRNA
# Note: reference of the scale not given here.
row,Sequence,sensor-assay potency score (higher = more potent)
1,TACAGAAGGAATGATCTGGTGG,0.317
2,ATAATCATAAACTTAACTCTGC,0.46
3,TTAGGATGAAGTTCTCATCTTC,0.589

# Molecular target: PPIF
# Assay: as above
# Settings: shRNA
row,Sequence,sensor-assay potency score (higher = more potent)
1,TTCAGCTCCAGCACCACGCGGC,-0.501
2,TTCACTTCTAGTCAATCTTGTT,-0.0767
3,TGACCGAACACAACATGCTTGC,-0.464
4,TGTGATGACAATCTTCTTGGAT,0.322
5,TAGGAAGACAATATTAAACAGG,-0.559
6,TTCTATTTTCTTCACGACGTCC,-0.712
7,TTAAACAGGTATTAGAGTCCTT,-0.0918
8,TAAACAGGTATTAGAGTCCTTT,-0.324
9,TTTCACTTCTAGTCAATCTTGT,0.721
10,TATTTTCTTCACGACGTCCATG,-0.975
11,TAGCCATGGACAGGACACCTGG,-1.46
12,TCTGTGATGACAATCTTCTTGG,0.0684

# Molecular target: PPIL1
# Assay: as above
# Settings: shRNA
row,Sequence,sensor-assay potency score (higher = more potent)
1,TAAAATGTACTTCCATCTCTAA,-0.493
2,TAGATAGATGCACCACCTCGAC,-1.34
3,TTACATGTCATTCTATGTCATC,-1.08
4,TTCTATGTCATCTAGAAGCTGG,0.291
5,TAGATGCACCACCTCGACCTGT,-1.02
6,TGTAGTAACCTCGACGAGCCAA,-0.207
7,TTCACGTCGTCCACAGGGCGGT,-0.967
8,TAGCATTACATGTCATTCTATG,-0.73
9,TTCTGTGGAATTTTGTGCCATT,-0.861
10,TATGTCATCTAGAAGCTGGTTC,0.329
11,TTGGATCATGAAGTCTTTGATA,-1.36
12,TTAGCATTACATGTCATTCTAT,-0.539

# Molecular target: PPM1D
# Assay: as above
# Settings: shRNA
row,Sequence,sensor-assay potency score (higher = more potent)
1,TTTCTTTAAACATTTAGCCCTA,-0.501
2,TTCGATTCGTTCTCTTTCCTTG,0.00604
3,TATAATATACTTGTGCTTCTGA,0.584
4,TTGAGGGTATGACTACACCTTG,-1.21
5,TTTACAGCAACTTATACCCTAA,-0.288
6,TTGAGTAACGTCCTCCATGTAC,-0.62
7,TTTTACAGCAACTTATACCCTA,0.379
8,TTTTTTCTCCTCTTGGTCCTGG,0.387
9,TATACTTGTGCTTCTGAGGGTC,0.801
10,TTGGACTCTTCTAATGTCCTTT,-0.026
11,TAACAGAGTTCTTTCGCTGTGA,0.0976
12,TTTAACAGAGTTCTTTCGCTGT,0.0988
